The list is not random: actives were taken first. Their share in the collection is about 2.7%.
GLP-1R inv ag: qHTS of GLP-1 Receptor Inverse Agonists (Inhibition Mode); Potency, µM (highest dose often 38.3 µM), for the others: at the highest dose activity change, negative = inhibition, usual class: inhibitors; 410,000 tested, 1.6% active; AID 624417, 2012; HEK293 GLP-1R CRE-luciferase, luminescence, 24 h; GLP-1R form is constitutively active; Glucagon-like peptide 1 receptor (Homo sapiens), P43220; further: on the % scale 0 is the no-effect control and ±100 the full control effect; nearly all actives have a fitted effect of over 55% in size
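Stable HEK293 clone (constitutively active GLP-1R + cAMP-response luciferase); 200 cells/uL plated, 12 h pre-culture, compound 24 hr, 37 deg C/5% CO2; detection reagent 12 min RT; luminescence.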
TrxR1 inh: qHTS Assay for Inhibitors of Mammalian Selenoprotein Thioredoxin Reductase 1 (TrxR1): qHTS; Thioredoxin reductase 1, cytoplasmic (Rattus norvegicus), O89049; recombinant rTrxR1, NADPH fluorescence consumption, selenite substrate; Potency, µM (series often up to 114 µM), for inactives: top-dose activity change, negative = inhibition, usual class: inhibitors; 390,000 tested, 1% active; further: on the % scale 0 is the no-effect control and ±100 the full control effect; nearly all actives have a fitted effect of over 65% in size
Target sequence (O89049 whole entry, looked up): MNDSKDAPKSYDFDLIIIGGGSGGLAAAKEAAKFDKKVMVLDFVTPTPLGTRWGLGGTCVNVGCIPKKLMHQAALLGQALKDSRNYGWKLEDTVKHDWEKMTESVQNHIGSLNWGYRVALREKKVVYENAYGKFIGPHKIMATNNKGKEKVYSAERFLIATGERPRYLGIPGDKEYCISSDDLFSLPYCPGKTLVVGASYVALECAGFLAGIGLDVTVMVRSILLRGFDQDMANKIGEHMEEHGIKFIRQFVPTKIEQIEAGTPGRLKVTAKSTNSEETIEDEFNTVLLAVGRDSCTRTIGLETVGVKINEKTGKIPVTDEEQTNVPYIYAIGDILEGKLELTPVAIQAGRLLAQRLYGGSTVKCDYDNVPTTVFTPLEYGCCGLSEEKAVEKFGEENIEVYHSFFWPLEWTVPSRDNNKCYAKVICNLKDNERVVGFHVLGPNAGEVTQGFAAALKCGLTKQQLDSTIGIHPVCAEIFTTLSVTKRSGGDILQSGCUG
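Rat TrxR1 (90 nM in the dispensed reagent) was pre-reduced with 400 uM NADPH for 5 min at room temperature, then incubated with compound for 15 min. After 400 uM selenite was added, NADPH fluorescence (Ex 340/Em 450 nm) was followed for 8 min.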
GLP-1R agonist: qHTS of GLP-1 Receptor Agonists; HEK293 GLP-1R CRE-luciferase, luminescence, 4-6 h; cells express a hypersensitive GLP-1R form; Potency, µM (titrated, usually from 45.6 µM), for the others: at the highest dose activation, usual class: activators; 380,000 tested, 0.007% active; AID 624172, 2012; further: % of control where 0% means no effect
IDH1 R132H inh: qHTS for Inhibitors of mutant isocitrate dehydrogenase 1 (IDH1): qHTS | Isocitrate dehydrogenase [NADP] cytoplasmic (Homo sapiens), O75874 | IDH1-R132H enzyme, NADPH consumption, diaphorase/resazurin fluorescence | Potency, µM (series often up to 76.6 µM), without a hit: top-dose activity change, negative = inhibition, most hits filed as inhibitors | 390,000 tested, 0.093% active | AID 602179, 2012; further: on the % scale 0 is the no-effect control and ±100 the full control effect; nearly all actives have a fitted effect of over 65% in size
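IDH1-R132H (0.5 ug/mL dispensed) in pH 7.5 Tris buffer was preincubated 30 min with compound, then given a substrate mix of 0.016 mM NADPH and 2 mM alpha-KG for 80 min at room temperature; remaining NADPH was read by diaphorase/resazurin fluorescence.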
HEK293 tox: qHTS of GLP-1 Receptor Inverse Agonists: Cytotox Screen. HEK293 cAMP-luciferase reporter cells, luminescence, 24 h. Potency, µM (doses to about 38.3 µM), for inactives: at the top dose activity change, negative = inhibition, hits mostly inhibitors. 410,000 tested, 0.13% active. AID 624418, 2012;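 further: loss of luciferase light is scored as toxicity; on the % scale 0 is the no-effect control and ±100 the full control effect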
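Luminescence readout: signal drop marks cytotoxicity. Plated cells grew 12 h at 37 °C, 5% CO2, received 23 nL compound for 24 h, then got luciferase reagent, read after 12 min at RT.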
TrxR1 substrate: qHTS Assay for Substrates of Mammalian Selenoprotein Thioredoxin Reductase 1 (TrxR1): qHTS; Thioredoxin reductase 1, cytoplasmic (Rattus norvegicus), O89049; purified TrxR1 substrate turnover, NADPH consumption readout; Potency, µM (top dose mostly 114 µM), inactives show top-dose activity change, negative = substrate turnover; 390,000 tested, 0.01% active; further: on the % scale 0 is the no-effect control and ±100 the full control effect; nearly all actives have a fitted effect of over 50% in size
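Rat TrxR1, dispensed at 90 nM, was prereduced with 400 uM NADPH (final) for 5 min at ~22 deg C, then incubated with compound 15 min before 400 uM selenite. A first-read NADPH fluorescence drop versus no-compound background flagged substrates.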
Starred values were filed as active, the others as inactive; ! = repeats disagree; [ ] = dose if it differs, or a comment. The call rests on the fitted dose curve; in most records, active means well fitted curve in the direction sought with a large enough effect; inconclusive means small, poorly fitted or top-dose-only effect, or another doubt; inactive means no such curve, though single readings can be large; an effect the other way counts as inactive or inconclusive. Potency means the concentration at half of the fitted maximal effect.

What do the screens show for `COc1ccc(C(O)(CCC(C)C)C(CN2CCOCC2)c2ccccc2)cc1` (stereo unspecified)?
GLP-1R inv ag: 10µM*; TrxR1 inh: 19%; GLP-1R agonist: 1%; IDH1 R132H inh: 7%; HEK293 tox: inconclusive; TrxR1 substrate: -1%

What do the screens show for `COc1cc2c(NC3CCN(C)CC3)nc(N3CCCN(C)CC3)nc2cc1OCc1ccccc1`?
TrxR1 inh: -18%; TrxR1 substrate: 31%

Results for CC(C)C[C@@H](NC(=O)[C@@H](COC(C)(C)C)NC(=O)[C@H](Cc1ccc(O)cc1)NC(=O)[C@@H](CO)NC(=O)[C@@H](Cc1c[nH]c2ccccc12)NC(=O)[C@@H](Cc1cnc[nH]1)NC(=O)[C@@H]1CCC(=O)N1)C(=O)N[C@H](CCCN=C(N)N)C(=O)N1CCC[C@H]1C(=O)NNC(N)=O ?
GLP-1R agonist: -1%

How did CCOC(=O)C1(CC2CCCCO2)CCN(Cc2nccn2-c2cccc(C)c2)CC1 (stereo unspecified) do in these assays?
GLP-1R inv ag: 10µM*; TrxR1 inh: -6%; GLP-1R agonist: 17%; IDH1 R132H inh: -1%; HEK293 tox: -29%; TrxR1 substrate: -5%

Results for COc1ccc(NC(=O)C2=C(C)C(=O)OC23CCC(C)CC3)cc1Cl (stereo unspecified) ?
GLP-1R inv ag: 7.9µM*; TrxR1 inh: 9%; GLP-1R agonist: 1%; IDH1 R132H inh: 4%; HEK293 tox: -7%; TrxR1 substrate: -3%

How did CC(=O)/C(N=Nc1nc2c([nH]1)c(=O)n(C)c(=O)n2C)=C(\C)O do in these assays?
GLP-1R inv ag: 80%; TrxR1 inh: -10%[57.1 µM]; GLP-1R agonist: 13µM*; IDH1 R132H inh: 1%; HEK293 tox: 2%; TrxR1 substrate: -2%[57.1 µM]

Results for Cc1ccccc1NC(=O)C(=O)NCC1(c2ccccc2)CCCC1 ?
GLP-1R inv ag: -29%; TrxR1 inh: 7%; IDH1 R132H inh: 0%; HEK293 tox: -2%; TrxR1 substrate: 0%

Results for COc1ccc(C(CNC(=O)COc2ccc(Br)cc2F)N2CCCC2)cc1 (stereo unspecified) ?
GLP-1R inv ag: 13µM*; TrxR1 inh: 19%[57.1 µM]; GLP-1R agonist: 5%; IDH1 R132H inh: 5%; HEK293 tox: 8%; TrxR1 substrate: 8%[57.1 µM]

Results for O=C(CN1CCN(Cc2ccc(F)cc2)C1=O)NCc1ccccc1 ?
GLP-1R inv ag: 2%; TrxR1 inh: 5%; GLP-1R agonist: -1%; IDH1 R132H inh: -6%; HEK293 tox: -7%; TrxR1 substrate: 2%

What do the screens show for `COc1ccccc1N1CCN(C(=O)c2cc3c(=O)oc4ccc(C)cc4c3s2)CC1`?
GLP-1R inv ag: 8%; TrxR1 inh: 8%; GLP-1R agonist: 1%; IDH1 R132H inh: 27%; HEK293 tox: 16%; TrxR1 substrate: -2%

How did COC(=O)[C@@]12C[C@@H](CC(=O)N3CCN(C(=O)c4ccco4)CC3)C(=O)N(Cc3cccc4ccccc34)C1=CCC(C)(C)C2 do in these assays?
GLP-1R inv ag: inconclusive; HEK293 tox: -9%

How did Cc1c(C(=O)N2CCCCCC2)c(S(=O)(=O)N(Cc2ccccc2)C(C)(C)C)c(C)n1C do in these assays?
GLP-1R inv ag: -16%; TrxR1 inh: 9%[57.1 µM]; IDH1 R132H inh: -6%; HEK293 tox: -7%; TrxR1 substrate: 2%[57.1 µM]

What do the screens show for `c1ccc(Nc2nc(N3CCNCC3)nc(N3CCOCC3)n2)cc1`?
GLP-1R inv ag: 2.5µM*; TrxR1 inh: inconclusive; GLP-1R agonist: 3%; IDH1 R132H inh: 4%; HEK293 tox: 80%; TrxR1 substrate: -2%

How did Cc1ccc2occ(CC(=O)N(Cc3ccc(Cl)cc3)C3CCS(=O)(=O)C3)c2c1 (stereo unspecified) do in these assays?
GLP-1R inv ag: 11µM*; TrxR1 inh: 7%; IDH1 R132H inh: 2%; HEK293 tox: -7%; TrxR1 substrate: -4%

What do the screens show for `CCc1ccc(-c2cc(C)no2)cc1S(=O)(=O)N1CCN(c2cccc(C)c2C)CC1`?
GLP-1R inv ag: 7.9µM*; TrxR1 inh: 10%; GLP-1R agonist: 2%; IDH1 R132H inh: -12%; HEK293 tox: -10%; TrxR1 substrate: 0%

Results for CCCCCCN1C[C@H](O)[C@@H](n2cc(-c3ccc(F)cc3)nn2)C[C@@H]1c1ccccc1 ?
GLP-1R inv ag: 5µM*; GLP-1R agonist: -1%; IDH1 R132H inh: -3%; HEK293 tox: -18%

How did Cc1cc(C)nc(OC(C(=O)O)C(OCCc2ccccc2)(c2ccc(F)cc2)c2ccc(F)cc2)n1 (stereo unspecified) do in these assays?
GLP-1R inv ag: 10µM*; TrxR1 inh: 16%; GLP-1R agonist: -6%; IDH1 R132H inh: -3%; HEK293 tox: -32%; TrxR1 substrate: 3%

Results for COc1ccc(N2C(=O)CC(Sc3n[nH]c(-c4ccccc4)n3)C2=O)cc1 (stereo unspecified) ?
GLP-1R inv ag: 37%; TrxR1 inh: 2µM*; GLP-1R agonist: 0%; IDH1 R132H inh: 1%; HEK293 tox: 8%; TrxR1 substrate: 5%[57.1 µM]

Results for CCc1nn2c(-c3ccccc3OC)ccnc2c1-c1ccc(F)cc1 ?
GLP-1R inv ag: -27%; TrxR1 inh: 9%; GLP-1R agonist: 1%; IDH1 R132H inh: 5%; HEK293 tox: 9%; TrxR1 substrate: -9%

Results for O=C(Cn1c(-c2cccs2)cc2ccccc21)NCCCN1CCN(c2ccccc2F)CC1 ?
GLP-1R inv ag: 48%; TrxR1 inh: -2%; IDH1 R132H inh: 2%; HEK293 tox: -1%; TrxR1 substrate: 25%

What do the screens show for `COc1cccc(NC(CNS(=O)(=O)c2ccc(Cl)cc2)c2ccccc2)c1` (stereo unspecified)?
GLP-1R inv ag: 10µM*; TrxR1 inh: 9%; HEK293 tox: inconclusive; TrxR1 substrate: -2%

How did CC1CC=CC2C1C(=O)N(Cc1ccccc1)C2c1ccc2ccccc2c1 (stereo unspecified) do in these assays?
TrxR1 inh: -16%; TrxR1 substrate: 0%

What do the screens show for `COc1ccc(N2C(=O)CC(Sc3nc(C)c4c(n3)CCCC4)C2=O)cc1` (stereo unspecified)?
GLP-1R inv ag: -23%; TrxR1 inh: -5%; GLP-1R agonist: -10%; IDH1 R132H inh: 3%; HEK293 tox: inconclusive; TrxR1 substrate: -3%

Assay outcomes deposited in PubChem by National Center for Advancing Translational Sciences (NCATS).
